Test [1] addresses Calcium/calmodulin-dependent protein kinase type II subunit alpha (Homo sapiens) (UniProt Q9UQM7). Particulars: at 1 µM.
Test [2] has as its target Calcium/calmodulin-dependent protein kinase type II subunit delta (Homo sapiens) (UniProt Q13557). The note with it: at 0.1 µM.
The target is the same in test [3]. Particulars: at 1 µM.
The target in test [4] is T1, Calcium/calmodulin-dependent protein kinase type IV (Homo sapiens) (UniProt Q16566).
T1 sequence (whole entry): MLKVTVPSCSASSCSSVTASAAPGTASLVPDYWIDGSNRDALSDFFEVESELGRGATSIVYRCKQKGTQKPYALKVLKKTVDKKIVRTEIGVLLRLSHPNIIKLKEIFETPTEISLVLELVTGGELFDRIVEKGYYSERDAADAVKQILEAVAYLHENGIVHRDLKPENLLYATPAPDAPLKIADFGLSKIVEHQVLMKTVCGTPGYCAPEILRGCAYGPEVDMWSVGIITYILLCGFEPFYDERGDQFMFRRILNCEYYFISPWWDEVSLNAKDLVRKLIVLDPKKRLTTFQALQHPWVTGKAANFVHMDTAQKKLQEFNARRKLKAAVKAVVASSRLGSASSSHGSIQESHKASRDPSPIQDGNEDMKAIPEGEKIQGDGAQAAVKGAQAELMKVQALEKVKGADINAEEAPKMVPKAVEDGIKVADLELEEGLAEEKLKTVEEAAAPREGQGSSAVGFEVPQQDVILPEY
Particulars: at 0.1 µM.

Test [5] has as its target T1, Calcium/calmodulin-dependent protein kinase type IV (Homo sapiens). The note with it: at 1 µM.
The target of test [6] is T2, Serine/threonine-protein kinase Chk1 (Homo sapiens) (UniProt O14757).
T2 sequence (whole entry): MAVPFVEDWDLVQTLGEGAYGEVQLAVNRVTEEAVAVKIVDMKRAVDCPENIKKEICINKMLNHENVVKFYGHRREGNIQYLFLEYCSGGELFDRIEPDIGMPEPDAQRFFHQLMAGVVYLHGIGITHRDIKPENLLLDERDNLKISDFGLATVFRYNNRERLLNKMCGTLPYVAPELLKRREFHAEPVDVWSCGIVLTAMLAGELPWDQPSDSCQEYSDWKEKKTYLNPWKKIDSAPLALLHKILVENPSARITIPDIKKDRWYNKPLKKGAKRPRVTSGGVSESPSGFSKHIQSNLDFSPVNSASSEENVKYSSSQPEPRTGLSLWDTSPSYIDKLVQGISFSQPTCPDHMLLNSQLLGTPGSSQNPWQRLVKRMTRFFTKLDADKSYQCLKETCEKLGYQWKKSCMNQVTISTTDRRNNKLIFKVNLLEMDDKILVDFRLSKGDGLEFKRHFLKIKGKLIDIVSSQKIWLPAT
Particulars: at 0.1 µM.

The target of test [7] is T2, Serine/threonine-protein kinase Chk1 (Homo sapiens). Particulars: at 1 µM.
The target in test [8] is Serine/threonine-protein kinase Chk2 (Homo sapiens) (UniProt O96017). Particulars: at 0.1 µM.
For test [9] the target is unchanged. The note with it: at 1 µM.
Test [10] addresses Death-associated protein kinase 1 (Homo sapiens) (UniProt P53355). Particulars: at 0.1 µM.

Molecules are shown by their SMILES. Values joined by “and” are separate entries in the source; they are usually repeats but may differ in a detail not shown here. Identical values can stand only once.

Sequence of Calcium/calmodulin-dependent protein kinase type II subunit delta (Homo sapiens) (Q13557 whole entry): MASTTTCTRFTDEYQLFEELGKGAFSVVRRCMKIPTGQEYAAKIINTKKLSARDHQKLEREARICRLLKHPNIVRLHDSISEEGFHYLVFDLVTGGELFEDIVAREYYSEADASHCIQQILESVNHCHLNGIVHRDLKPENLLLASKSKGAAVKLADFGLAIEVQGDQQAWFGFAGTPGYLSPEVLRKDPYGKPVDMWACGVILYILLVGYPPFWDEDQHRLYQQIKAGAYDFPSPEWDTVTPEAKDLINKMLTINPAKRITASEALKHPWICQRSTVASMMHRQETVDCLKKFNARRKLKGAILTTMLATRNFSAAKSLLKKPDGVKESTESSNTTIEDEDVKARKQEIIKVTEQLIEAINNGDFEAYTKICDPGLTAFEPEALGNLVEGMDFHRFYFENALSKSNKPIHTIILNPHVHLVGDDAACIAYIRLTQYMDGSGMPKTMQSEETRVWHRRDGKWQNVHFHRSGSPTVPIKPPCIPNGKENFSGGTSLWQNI
Sequence of Serine/threonine-protein kinase Chk2 (Homo sapiens) (O96017 whole entry): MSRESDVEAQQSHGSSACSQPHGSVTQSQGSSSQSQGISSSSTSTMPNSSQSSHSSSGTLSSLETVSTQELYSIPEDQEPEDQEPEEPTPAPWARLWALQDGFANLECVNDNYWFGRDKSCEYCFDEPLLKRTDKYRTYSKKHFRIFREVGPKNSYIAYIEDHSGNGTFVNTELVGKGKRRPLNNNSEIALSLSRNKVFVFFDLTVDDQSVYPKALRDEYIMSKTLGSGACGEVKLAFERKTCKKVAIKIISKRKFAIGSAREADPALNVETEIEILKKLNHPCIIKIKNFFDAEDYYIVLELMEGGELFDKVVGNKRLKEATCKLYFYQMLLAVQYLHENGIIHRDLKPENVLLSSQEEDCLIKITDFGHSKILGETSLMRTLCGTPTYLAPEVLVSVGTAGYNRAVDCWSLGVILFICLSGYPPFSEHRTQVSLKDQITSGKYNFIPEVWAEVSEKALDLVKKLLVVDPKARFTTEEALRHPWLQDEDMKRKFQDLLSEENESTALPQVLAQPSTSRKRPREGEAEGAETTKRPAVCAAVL
Sequence of Calcium/calmodulin-dependent protein kinase type II subunit alpha (Homo sapiens) (Q9UQM7 whole entry): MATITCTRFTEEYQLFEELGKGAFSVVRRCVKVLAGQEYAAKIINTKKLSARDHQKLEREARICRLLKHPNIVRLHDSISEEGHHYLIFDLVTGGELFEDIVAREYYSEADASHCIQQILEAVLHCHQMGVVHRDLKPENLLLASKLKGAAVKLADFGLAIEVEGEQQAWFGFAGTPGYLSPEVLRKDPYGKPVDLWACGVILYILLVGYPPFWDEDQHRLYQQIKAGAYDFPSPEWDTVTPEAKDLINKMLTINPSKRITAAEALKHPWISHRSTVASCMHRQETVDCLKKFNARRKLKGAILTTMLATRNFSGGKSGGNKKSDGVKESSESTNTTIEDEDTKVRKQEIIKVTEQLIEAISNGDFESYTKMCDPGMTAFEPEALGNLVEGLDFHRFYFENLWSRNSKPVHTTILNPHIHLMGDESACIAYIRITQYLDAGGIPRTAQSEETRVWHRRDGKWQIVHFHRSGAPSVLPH
Sequence of Death-associated protein kinase 1 (Homo sapiens) (P53355 whole entry, looked up): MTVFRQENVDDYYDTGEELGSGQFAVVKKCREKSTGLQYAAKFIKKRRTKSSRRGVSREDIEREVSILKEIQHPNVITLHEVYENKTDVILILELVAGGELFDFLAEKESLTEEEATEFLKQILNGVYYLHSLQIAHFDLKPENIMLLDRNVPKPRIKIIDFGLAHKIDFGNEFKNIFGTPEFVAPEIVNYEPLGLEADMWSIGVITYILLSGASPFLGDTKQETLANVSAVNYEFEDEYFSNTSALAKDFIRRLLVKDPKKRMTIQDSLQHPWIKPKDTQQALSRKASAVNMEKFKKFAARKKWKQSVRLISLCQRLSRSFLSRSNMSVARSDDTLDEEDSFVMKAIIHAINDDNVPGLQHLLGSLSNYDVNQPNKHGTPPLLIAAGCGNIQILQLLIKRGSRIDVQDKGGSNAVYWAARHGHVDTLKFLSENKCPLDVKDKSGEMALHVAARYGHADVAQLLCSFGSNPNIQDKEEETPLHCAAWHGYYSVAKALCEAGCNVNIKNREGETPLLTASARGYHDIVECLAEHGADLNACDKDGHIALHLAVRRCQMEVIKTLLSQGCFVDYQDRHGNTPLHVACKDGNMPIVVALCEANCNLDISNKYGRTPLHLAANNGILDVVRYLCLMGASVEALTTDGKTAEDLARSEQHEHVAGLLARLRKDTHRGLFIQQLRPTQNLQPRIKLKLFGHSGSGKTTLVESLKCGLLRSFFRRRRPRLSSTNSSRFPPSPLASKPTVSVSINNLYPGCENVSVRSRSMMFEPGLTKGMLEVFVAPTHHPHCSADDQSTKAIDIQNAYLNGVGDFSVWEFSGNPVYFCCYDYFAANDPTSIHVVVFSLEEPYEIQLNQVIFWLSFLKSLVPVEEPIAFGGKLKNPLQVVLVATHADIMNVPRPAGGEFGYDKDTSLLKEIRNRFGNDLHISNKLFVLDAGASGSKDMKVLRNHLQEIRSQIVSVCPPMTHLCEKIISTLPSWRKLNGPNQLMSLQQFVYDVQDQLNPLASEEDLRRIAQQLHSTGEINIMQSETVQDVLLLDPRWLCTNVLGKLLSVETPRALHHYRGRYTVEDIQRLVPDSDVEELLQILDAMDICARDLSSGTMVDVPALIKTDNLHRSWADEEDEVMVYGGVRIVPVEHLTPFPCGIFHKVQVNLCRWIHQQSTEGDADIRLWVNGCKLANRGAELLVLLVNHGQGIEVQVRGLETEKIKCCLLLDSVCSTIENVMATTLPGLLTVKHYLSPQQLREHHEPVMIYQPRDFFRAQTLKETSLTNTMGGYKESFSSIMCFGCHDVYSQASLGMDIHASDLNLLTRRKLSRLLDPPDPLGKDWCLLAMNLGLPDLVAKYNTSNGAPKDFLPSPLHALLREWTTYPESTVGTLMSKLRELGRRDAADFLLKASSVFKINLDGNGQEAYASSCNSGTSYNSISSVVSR

What is called inhibition is the drop in the measured response relative to a control, in per cent. As to `O=C(O[C@H]1CN[C@H](C#Cc2cc3ncnc(Nc4ccc(OCc5cccc(F)c5)c(Cl)c4)c3s2)C1)N1CCOCC1`, the inhibition in test [1] was 3.21%; in [2], 3.54%; in test [3] it was 2.65%; in test [4] it was -1.14%; in test [5] it was -3.95%; in [6], -1.89%. Besides, the inhibition in [7] was -1.17%; in [8] it was -1.01%; in test [9], 2.28%; in test [10], -1.79%.
With `CN1CCN(Cc2ccc(-c3cc4ncnc(Nc5ccc(OCc6cccc(F)c6)c(Cl)c5)c4s3)o2)CC1`, the inhibition in test [1] was 5.07% and 4.38%; in test [2], 1.16% and 3.96%; in test [3] it was 3.36% and 5.38%; in test [4], -0.07% and -1.54%; in test [5], 2.1% and 1.05%; in test [6], 8.64% and 3.56%. The inhibition in test [7] is 7.78% and 8.12%; in [8], 9.39% and 5.57%; in [9] it was 28.6% and 26.4%; in test [10], 9.3% and 6.62%.
In the case of `CCS(=O)(=O)c1ccc(OC)c(Nc2ncc(-c3cccc(C(C)=O)c3)o2)c1`, the inhibition in [1] is 1.16%; in test [2] it was 1.73%; in test [3], 3.23%; in test [4], -3%; in test [5], -5.43%; in test [6], -0.75%. The inhibition in test [7] is -1.38%; in [8] it was 1.62%; in [9], 3.67%; in test [10] it was 2.47%.
On to `N#Cc1ccc2c(-c3ccnc(NC4CC4)n3)c(-c3ccc(F)cc3)nn2c1`, for which the inhibition in [1] was -1.71%; in [2] it was 0.13%; in test [3], -1.01%; in [4], 0.17%; in test [5] it was -2.53%; in test [6], -1.96%. Also, the inhibition in [7] was -0.86%; in [8], -0.32%; in test [9], 0.27%; in [10], 1.33%.
Turning to `O=C1Nc2ccccc2/C1=C1\CCc2cc(O)ccc21`, the inhibition in [1] was 8.04%; in test [2] it was 6.22%; in test [3], 13%; in test [4] it was 0.46%; in test [5] it was -0.69%; in test [6] it was -1.18%. In addition, the inhibition in test [7] is 9.92%; in [8], 1.37%; in [9], 21.3%; in test [10], -1.94%.
As to `O=C(O[C@H]1CN[C@H](C#Cc2cc3ncnc(Nc4ccc5c(cnn5Cc5ccccc5)c4)c3s2)C1)N1CCOCC1`, the inhibition in test [1] is -1.88%; in [2], 0.73%; in test [3], 0.8%; in test [4], 0.67%; in [5], -0.25%; in [6], 0.36%. For the same molecule, the inhibition was -0.07% in test [7], -1.25% in test [8], 0.86% in test [9] and -0.35% in test [10].
As to `O=C(Nc1n[nH]c2nnc(-c3cccnc3)cc12)C1CC1`, the inhibition in [1] is 1.88%; in test [2], -1.25%; in [3] it was 1.45%; in test [4], 1.28%; in test [5], 0.43%; in test [6], 0.7%. For the same molecule, the inhibition in test [7] was -2.5%; in test [8], -1.27%; in [9] it was -0.14%; in [10], -1.32%.
`COc1cc2c(cc1Nc1nc(Nc3cccc(F)c3C(N)=O)c3cc[nH]c3n1)N(C(=O)CN1CCN(C(C)C)CC1)CC2`: the inhibition is 8.11% in [1]; 2.82% in test [2]; 7.41% in [3]; 2.31% in [4]; 7.37% in test [5]; -0.51% in test [6]. The inhibition was found to be 4.94% in [7], 6.05% in [8], 29.8% in test [9] and 2.3% in test [10].
`Fc1ccc(Nc2nccc(-c3c(-c4ccc(C(F)(F)F)cc4)nn4ncccc34)n2)cc1F`: the inhibition in test [1] is 4.6%; in [2], 1.73%; in test [3] it was 4.42%; in [4] it was -0.48%; in [5], 0.05%; in test [6], 3%. Moreover, the inhibition turned out to be 3.73% in test [7], 3.02% in test [8], 4.46% in [9] and 3.45% in test [10].
Regarding `COC(=O)Nc1nc2cc(Oc3ccc(NC(=O)Nc4ccccc4)cc3)ccc2[nH]1`, the inhibition in test [1] was 1.94%; in test [2] it was 1.6%; in test [3] it was 1.54%; in [4], -1.32%; in test [5], -2.54%; in test [6], -0.71%. Besides, the inhibition in [7] came to 3.92%; in test [8], 1.94%; in test [9], 3.46%; in [10] it was 3.21%.
As to `CN(C)CCNC(=O)Nc1ccc(N(C)c2ccnc(Nc3ccc(CS(C)(=O)=O)cc3)n2)cc1`, the inhibition in [1] was 4.63%; in test [2], 4.54%; in [3] it was 5.02%; in [4], 0.83%; in [5] it was -0.68%; in test [6], 3.83%. The inhibition in test [7] was determined as 0.79%; in test [8], 3.72%; in test [9], 11.9%; in test [10], 3.93%.
In the case of `NS(=O)(=O)c1ccc(N/N=C2\C(=O)Nc3cccc(CCc4ccncc4)c32)cc1`, the inhibition in test [1] was 1.32%; in [2], -0.63%; in [3], 4.29%; in test [4], 1.59%; in [5], 0.34%; in [6], 1.74%. The inhibition was 1.93% in test [7], -0.6% in test [8], 0.61% in test [9] and -0.39% in test [10].
Take `Fc1cccc(COc2ccc(Nc3ncncc3C#Cc3ccccc3)cc2Cl)c1`: the inhibition in test [1] was 3.65%; in test [2], 2.79%; in test [3], 2.05%; in test [4], -2.29%; in test [5] it was -4.84%; in test [6] it was 3.29%. Besides, the inhibition in test [7] amounted to 5.99%; in [8], 3.47%; in test [9], 5.22%; in [10], 5.08%.
Turning to `COC(=O)Nc1nc2ccc(Oc3ccc(NC(=O)Nc4cc(C(F)(F)F)ccc4F)cc3)cc2s1`, the inhibition in [1] was 0.75%; in test [2], 0.25%; in [3], 1.63%; in test [4] it was 0.98%; in test [5], 2.48%; in test [6], -6.7%. For the same molecule, the inhibition in test [7] was 0.48%; in [8], -0.62%; in test [9] it was -0.04%; in [10], -0.48%.
With `COc1ccccc1-c1cc(/C=C2\C(=O)Nc3ncc(Br)cc32)cc(Br)c1O`, the inhibition in test [1] is 5.91%; in test [2], 4.86%; in [3], 7.42%; in test [4] it was 0.86%; in test [5], 1.67%; in test [6], 2.44%. Besides, the inhibition in [7] turned out to be 3.84%; in test [8], 4.82%; in test [9], 6.73%; in test [10] it was 0.98%.
With `Cn1c(-c2nonc2N)nc2cnccc21`, the inhibition in [1] stood at 1.59%; in test [2], 2.9%; in [3], 4.76%; in [4] it was 2.54%; in test [5], 2.02%; in test [6], 1.55%. Further, the inhibition in test [7] worked out at 2.48%; in [8] it was 2.16%; in test [9] it was 3.21%; in [10], 2.36%.
